PostGolgi ctrl – inhibits growth of the yeast control strain; efflux-deficient yeast background strain, growth absorbance A615, 16 h; 98,000 compounds, 5% hits; inhibition, % at 10 µM
CYP2C19 activ – activators of human cytochrome P450 2C19; P33261; recombinant CYP2C19, luciferin-H EGE luminescence; active compounds read high; 0 = fully inhibited enzyme, 1 = untreated enzyme; activation factor at 5 µM; 96,000 tested, under 10 active;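 active = activation factor of at least 2 at 5 µM in the primary screen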;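 note: 0 = wells with 2.5 mM tranylcypromine and 1 = vehicle-only wells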
CYP2C19 inhib – inhibitors of human CYP2C19; P33261; CYP2C19 Supersomes, luciferin-H EGE luminescence, 30 min; inhibition, % at 5 µM; 96,000 compounds, 21% hits; AID 778;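 active = CYP2C19 inhibition above a set limit at 5 µM in the primary screen, cut at about 50% in these data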;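 note: plate controls were negative control wells for no effect and 2.5 mM tranylcypromine positive control for full effect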
CYP2C9 inhib – blocks human cytochrome P450 2C9; P11712; 96,000 compounds, 20% hits; CYP2C9 Supersomes, luciferin-H conversion, luminescence; inhibition, % at 5 µM;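 active = blocking of liver enzyme CYP2C9 beyond about 50% at 5 µM, limit read from the data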
Target sequence (P11712 whole entry, looked up): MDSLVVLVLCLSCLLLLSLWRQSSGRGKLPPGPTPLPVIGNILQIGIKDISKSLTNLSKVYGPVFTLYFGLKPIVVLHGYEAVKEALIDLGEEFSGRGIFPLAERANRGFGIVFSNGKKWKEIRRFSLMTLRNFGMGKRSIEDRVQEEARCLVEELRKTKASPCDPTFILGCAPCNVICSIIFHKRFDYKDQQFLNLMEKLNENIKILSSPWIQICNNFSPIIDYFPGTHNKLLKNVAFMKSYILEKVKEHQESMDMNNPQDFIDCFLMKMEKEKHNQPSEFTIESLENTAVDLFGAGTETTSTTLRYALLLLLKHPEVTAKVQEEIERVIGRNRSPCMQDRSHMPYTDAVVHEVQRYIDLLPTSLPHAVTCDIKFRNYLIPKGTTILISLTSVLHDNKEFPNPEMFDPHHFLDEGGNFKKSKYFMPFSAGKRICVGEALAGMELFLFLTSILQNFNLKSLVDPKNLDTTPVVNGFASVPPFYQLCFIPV
CYP2C9 act – CYP2C9 (human) activation; P11712; recombinant CYP2C9, luciferin-H conversion, luminescence; active compounds read high; factor 1 = untreated enzyme, 0 = blocked; activation factor at 5 µM; 96,000 compounds, 1.4% hits; AID 1024;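 active = activation factor of 2 or more for CYP2C9 at a 5 µM dose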;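 note: 0 = sulfaphenazole-blocked wells and 1 = vehicle-only wells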
PostGolgi yeast – growth inhibition of a yeast mutant, post-Golgi transport screen; post-Golgi transport phenotypic cell assay; inhibition, % at 10 µM; AID 739; 98,000 compounds, 0.9% hits;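 note: yeast cells grown in 1536-well plates; yeast grown about 18 h at 30C before absorbance read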
The depositor's hits bear a star; x = no result given. Compounds with a hit are over-represented: about 32% of the library has one in this group of screens. Cut-off read from the data, not from the text of the source, unless noted: active = inhibition above about 30%; inactive = the rest.

SMILES | PostGolgi ctrl | CYP2C19 activ | CYP2C19 inhib | CYP2C9 inhib | CYP2C9 act | PostGolgi yeast
O=C(CCCC(=O)N(CC(=O)NC1CCCC1)Cc1ccc2c(c1)OCO2)Nc1ccccn1 | 27 | 0.4 | 60* | 60* | 0.4 | -13
COc1ccc(S(=O)(=O)N2CCCC(C(=O)NCc3ccccn3)C2)cc1Cl (configuration not stated) | 2 | 0.6 | 36 | -59 | 1.6 | -6
O=C(c1ccccc1NS(=O)(=O)c1cccs1)N1CCCC1 | 12 | 0.9 | 8 | 9 | 0.9 | 15
CCOC(=O)c1[nH]c(C)c(CN(Cc2ccco2)C(=O)C(F)(F)F)c1C | 19 | 1 | -3 | 18 | 0.8 | 3
N#CCC(=O)Nc1ncn(Cc2ccccc2Cl)n1 | 17 | 1 | -1 | -6 | 1.1 | 0
Cc1csc(SCC(=O)Nc2ncc(Cl)c(C)c2Cl)n1 | -3 | 0.6 | 38 | 17 | 0.8 | 5
COc1ccc(CCC(=O)Nc2cc(Cl)ccc2N2CCN(C)CC2)cc1 | 11 | 0.9 | 14 | 22 | 0.8 | -6
Cc1ccc(NC(=O)CC(=O)NCCN2CCOCC2)cc1 | 4 | 1.1 | -15 | -15 | 1.2 | 4
O=C1CC(c2ccc(Cl)cc2)n2nc(N3C(=O)c4ccccc4C3=O)nc2N1 (configuration not stated) | 10 | 0.7 | 29 | 32 | 0.7 | 9
Cn1ccnc1SCC(=O)Nc1ccc2nc(SCC(=O)NC3CC3)sc2c1 | 13 | 0.8 | 19 | 62* | 0.4 | -11
O=C(O)COc1ccc(NC(=O)c2ccco2)cc1 | 1 | 0.9 | 8 | -161 | 2.6* | -1
O=C(NCc1nc(-c2ccccc2)no1)c1ccc2c(c1)OCO2 | -2 | 0.8 | 22 | 23 | 0.8 | 8
Cc1n[nH]c(C)c1Sc1ccccc1N=Cc1cc([N+](=O)[O-])ccc1O | 19 | 0.8 | 25 | 74* | 0.3 | 1
Cn1c(Cc2ccccc2)nnc1SCC(=O)NC1CCCCC1 | -3 | 1.1 | -7 | -2 | 1 | -2
Cc1ccccc1N(CC(=O)N/N=C/c1ccc(F)cc1)C(=O)c1ccccc1 | 16 | 0.2 | 80* | 95* | 0.1 | 8
CSc1nc2ccc(S(=O)(=O)N3CCCCC3)cc2s1 | 3 | 0.6 | 41 | 17 | 0.8 | -1
Oc1ccccc1C1Nc2cccc3cccc(c23)N1 | 1 | 0.6 | 41 | 0 | 1 | -2
CCOc1cc(NC(=O)C2CCCCC2)c(OCC)cc1NC(=O)c1ccco1 | 2 | 0.6 | 44 | 22 | 0.8 | -12
CSc1cc(-c2ccccc2)n(Cc2ccc(Cl)cc2Cl)c(=O)c1C#N | -4 | 0.8 | 15 | 51* | 0.5 | -9
COc1ccc2nc3oc(C(=O)N4CCN(c5cccc(C(F)(F)F)c5)CC4)cc3cc2c1 | 2 | 0.8 | 17 | -3 | 1 | -1
CCOC(=O)C1=C(C)NC(C)=C(C(=O)OCC)C1c1cc2ccc(C)cc2[nH]c1=O | 9 | 0.7 | 25 | 54* | 0.5 | 12
CC(C)C(NC(=O)c1ccccc1NC(=O)c1ccco1)C(=O)O (configuration not stated) | 5 | 0.9 | 8 | -2 | 1 | -1
Cc1cccc(C)c1NC(=S)N/N=C/c1ccc(OCCC(C)C)cc1 | 14 | 0.8 | 16 | 62* | 0.4 | 2
O=C(Nc1ncc(C(F)(F)F)cc1Cl)C1COc2ccccc2O1 (configuration not stated) | 3 | 0.2 | 80* | 21 | 0.8 | 16
O=C1c2cccnc2Nc2ccccc2N1CCCF | 4 | 1.1 | -5 | -16 | 1.2 | 12
SMILES | PostGolgi ctrl | CYP2C19 activ | CYP2C19 inhib | CYP2C9 inhib | CYP2C9 act | PostGolgi yeast
Nc1nc2n(c1C(=O)c1ccccc1)CCC2 | 5 | 0.9 | 12 | -16 | 1.2 | 4
COCCNC(=O)CN(c1cc(Cl)ccc1OC)S(C)(=O)=O | 2 | 0.9 | 7 | 10 | 0.9 | -17
CC(C)CC(NC(=O)C1CCC(C)CC1)C(=O)NCc1ccccn1 (configuration not stated) | 2 | 0.6 | 36 | 45 | 0.5 | 4
CCOC(=O)Cn1c(-c2ccccc2)nc2ccccc2c1=O | 8 | 0.9 | 6 | 24 | 0.8 | 12
COC(=O)c1sccc1NC(=O)CSc1ccccc1NS(=O)(=O)c1ccc(F)cc1 | 11 | 0.7 | 27 | 74* | 0.3 | 7
CCCCc1ccc(-c2nc(NC(=O)C3C4CCC(O4)C3C(=O)O)sc2C)cc1 (configuration not stated) | 29 | 0.9 | 6 | -8 | 1.1 | -6
CC(=O)C1=C(O)CCC1=N | 9 | 1 | 0 | 2 | 1 | 2
COC(=O)c1sc(NC(=O)c2ccc(Cn3cc(Cl)cn3)o2)c(C#N)c1C | 18 | 0.5 | 47 | 75* | 0.3 | 16
O=[N+]([O-])/C=C/c1cn(Cc2ccccc2)c2ccccc12 | 43* | 0.9 | 9 | -17 | 1.2 | -1
CC(=O)Nc1ccc(-c2csc(NC(=O)c3ccc(C)o3)n2)cc1 | 10 | 0.5 | 52* | 38 | 0.6 | -2
CCN(CC)C(=O)CSc1nnc([C@@H](N)Cc2ccccc2)o1 | x | 0.8 | 21 | -6 | 1.1 | x
COc1ccc(OCC(=O)Nc2ccc(N3CCOCC3)c(Cl)c2)cc1 | -6 | 0.5 | 50 | 65* | 0.4 | -7
CCOCCC(=O)Nc1cc(Cl)ccc1OC | 3 | 0.9 | 9 | -32 | 1.3 | 10
COc1ccccc1S(=O)(=O)Cc1ccc(C(=O)N2CCN(c3cccc(Cl)c3)CC2)o1 | 9 | 0.5 | 53* | 37 | 0.6 | -3
CC1(C)c2ccccc2N2CC(=O)NC21/C=C/c1ccco1 (configuration not stated) | 5 | 0.8 | 25 | 11 | 0.9 | 0
CC1CCCC(N2CCN(C(=O)c3cccc(F)c3)CC2)C1 (configuration not stated) | 12 | 0.1 | 89* | 42 | 0.6 | 11
c1ccc2sc(SN3CCOCC3)nc2c1 | 7 | 0.2 | 82* | 18 | 0.8 | -1
Cc1onc(-c2c(F)cccc2Cl)c1C(=O)Nc1nnc(-c2ccccc2)s1 | 10 | 1.2 | -18 | -15 | 1.1 | -8
COn1c(C)c(C(C)=O)c2c3nonc3ccc21 | 6 | 0.4 | 61* | 50* | 0.5 | -10
CCOc1ccccc1OCC(=O)Nc1ccc(S(=O)(=O)N(C)C)cc1 | 7 | 0.8 | 20 | 22 | 0.8 | 3
O=C(Nc1ccc2c(c1)OCO2)C1(S(=O)(=O)c2ccc(Cl)cc2)CC1 | 13 | 0.7 | 31 | 85* | 0.2 | -19
O=C(c1cccs1)N1CCCc2ccccc21 | 8 | 0.4 | 64* | 37 | 0.6 | 4

High-throughput results (PubChem)
